Assay results: PubChem BioAssay (NCI)
Compounds without any hit were thinned out: in the full panel of roughly 79,000, 15% have a hit. Activity calls are given as the source filed them. No stated cut-off is given here; in the data, active means growth inhibition above about 70%; inactive means the rest.

Assays:
[1] = NCI Yeast Anticancer Drug Screen. Data for the rad14 strain (AID 159);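 further: 0% = growth of vehicle-treated control cultures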; conditions: S. cerevisiae rad14 strain growth inhibition, stronger effect = higher value
Method in brief: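 Inhibition of growth is reported for a repair-deficient yeast mutant following compound treatment, calculated relative to cultures that received vehicle.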

[2] = NCI Yeast Anticancer Drug Screen. Data for the sgs1 mgt1 strain (AID 161);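 further: 0% = growth of cultures given vehicle only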; conditions: S. cerevisiae sgs1 mgt1 strain, stronger effect = higher value
Method in brief: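 Percent growth inhibition was derived by comparing compound-exposed mutant yeast with vehicle-exposed cultures. The strain carries alterations in DNA damage repair.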

[3] = NCI Yeast Anticancer Drug Screen. Data for the CLN2oe strain (AID 163);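 further: 0% = growth of vehicle-only control cultures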; conditions: S. cerevisiae CLN2oe strain, stronger effect = higher value
Method in brief: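 Whole-cell yeast growth assay. A strain engineered for altered cell-cycle control received compound, and inhibition relative to vehicle-treated cultures was recorded.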

[4] = NCI Yeast Anticancer Drug Screen. Data for the cln2 rad14 strain (AID 165);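 further: 0% = growth equal to vehicle treated cultures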; conditions: S. cerevisiae cln2 rad14 strain, stronger effect = higher value
Method in brief: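 Yeast strain cln2 rad14, bearing defects in cell cycle control and DNA repair, serves as the test system; values reflect growth inhibition compared with vehicle.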

[5] = NCI Yeast Anticancer Drug Screen. Data for the bub3 strain (AID 167); conditions: S. cerevisiae bub3 mutant strain, stronger effect = higher value
Method in brief: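 Mutant yeast screening strain plus compound; vehicle-treated cultures serve as the 0% inhibition reference.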

[6] = NCI Yeast Anticancer Drug Screen. Data for the wt2 strain (AID 169); conditions: S. cerevisiae wt2 strain growth inhibition, stronger effect = higher value
Method in brief: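 Treated yeast vs. vehicle-treated yeast: growth inhibition determined.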

[7] = NCI Yeast Anticancer Drug Screen. Data for the mlh1 strain (AID 171);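 further: 0% = growth of vehicle-treated control cultures of the same strain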; conditions: S. cerevisiae mlh1 strain growth inhibition, stronger effect = higher value
Method in brief: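 A yeast strain with a defined genetic lesion serves as the test organism. Cultures receive compound or vehicle, and growth is measured.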

[8] = NCI Yeast Anticancer Drug Screen. Data for the sgs1 strain (AID 173);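 further: 0% = growth of vehicle-only control cultures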; conditions: S. cerevisiae sgs1 mutant, stronger effect = higher value
Method in brief: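 A genetically defined yeast mutant is incubated with the test compound, and its growth is compared to that of the same strain given vehicle.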

[9] = NCI Yeast Anticancer Drug Screen. Data for the mlh1 rad18 strain (AID 175); conditions: S. cerevisiae mlh1 rad18 strain growth inhibition, stronger effect = higher value
Method in brief: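 Steps: expose repair-defective yeast to compound; measure growth; express inhibition against vehicle-treated controls.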

[10] = NCI Yeast Anticancer Drug Screen. Data for the rad18 strain (AID 177); conditions: S. cerevisiae rad18 mutant growth inhibition, stronger effect = higher value
Method in brief: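 Measured value is growth inhibition of a yeast strain bearing a DNA repair alteration, referenced to vehicle-treated cells.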

[11] = NCI Yeast Anticancer Drug Screen. Data for the rad52 strain (AID 147);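 further: 0% = growth of vehicle-treated control cultures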; conditions: S. cerevisiae rad52 mutant growth inhibition, stronger effect = higher value
Method in brief: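 Here a repair-compromised yeast strain receives each compound; its growth is then quantified and normalised to vehicle-only controls.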

[12] = NCI Yeast Anticancer Drug Screen. Data for the rad50EPP+ strain (AID 151);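 further: 0% = growth of vehicle-treated control cultures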; conditions: S. cerevisiae rad50 mutant strain, stronger effect = higher value
Method in brief: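 Read-out is yeast growth inhibition relative to vehicle; cells used were the rad50EPP+ strain.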

[13] = NCI Yeast Anticancer Drug Screen. Data for the rad50 strain (AID 155);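 further: 0% = growth of vehicle-only cultures of the same strain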; conditions: S. cerevisiae rad50 strain growth inhibition, stronger effect = higher value
Method in brief: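 Vehicle-treated cultures provide the reference for the growth inhibition reported for compound-exposed, repair-deficient yeast.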

[14] = NCI Yeast Anticancer Drug Screen. Data for the mec2-1 strain (AID 157); conditions: S. cerevisiae mec2-1 strain, stronger effect = higher value
Method in brief: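 Using mec2-1 yeast: add compound, measure growth, express inhibition versus vehicle-treated cultures.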

[15] = NCI Yeast Anticancer Drug Screen. Data for the wt1 strain (AID 149);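 further: 0% = growth of vehicle-treated wt1 cultures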; conditions: S. cerevisiae wt1 strain (SPY 50644) growth inhibition, stronger effect = higher value
Method in brief: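 Each compound is tested on wt1 yeast and the loss of growth versus vehicle gives the inhibition value.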

[16] = at 5.0 µM (retest, dose inferred, filed as 0.5)
[17] = at 50.0 µM (retest, dose inferred, filed as 5.0)

Measured: growth inhibition

O=C1C=CC(=Nc2ccccc2)c2ccccc21
active: [5]; at 33.0 µM 84% | [5]; [17] 94% | [5]; at 50.0 µM 82.3% | [5]; at 100.0 µM 88% | [7]; at 100.0 µM 82% | [8]; at 100.0 µM 76% | [9]; [17] 87% | [10]; at 33.0 µM 84% | [10]; at 100.0 µM 80%
inactive: [1]; at 100.0 µM 58% | [2]; [16] 30% | [2]; [17] 60% | [2]; at 50.0 µM 31.6% | [3]; at 1.2 µM -2% | [3]; at 3.7 µM -4% | [3]; at 11.0 µM 6% | [3]; at 33.0 µM 43% | [3]; at 100.0 µM 39% | [4]; [16] -17% | [4]; [17] 32% | [4]; at 50.0 µM 24.6% | [5]; at 1.2 µM 12% | [5]; at 3.7 µM 37% | [5]; [16] 65% | [5]; at 11.0 µM 62% | [6]; at 1.2 µM 8% | [6]; at 3.7 µM 17% | [6]; at 11.0 µM 35% | [6]; at 33.0 µM 54% | [6]; at 100.0 µM 69% | [7]; at 1.2 µM 3% | [7]; at 3.7 µM 5% | [7]; at 11.0 µM 20% | [7]; at 33.0 µM 67% | [8]; at 1.2 µM 5% | [8]; at 3.7 µM 12% | [8]; at 11.0 µM 29% | [8]; at 33.0 µM 60% | [9]; [16] 27% | [9]; at 50.0 µM 36.5% | [10]; at 1.2 µM 2% | [10]; at 3.7 µM 6% | [10]; at 11.0 µM 37%

CNc1nc(C)nc2c1cnn2-c1ccc([N+](=O)[O-])cc1
inactive: [11]; at 1.2 µM -1% | [11]; at 3.7 µM -6% | [11]; at 11.0 µM 10% | [11]; at 33.0 µM 26% | [11]; at 100.0 µM 41% | [12]; at 1.2 µM 11% | [12]; at 3.7 µM 17% | [12]; at 11.0 µM 42% | [12]; at 33.0 µM 63% | [12]; at 100.0 µM 69% | [13]; at 1.2 µM -2% | [13]; at 3.7 µM -5% | [13]; [16] 1% | [13]; at 11.0 µM 16% | [13]; at 33.0 µM 68% | [14]; at 1.2 µM 0% | [14]; at 3.7 µM 0% | [14]; [16] -2% | [14]; at 11.0 µM 2% | [14]; at 33.0 µM -1% | [14]; [17] 31% | [14]; at 50.0 µM -1.35% | [14]; at 100.0 µM -2% | [2]; [16] 2% | [2]; at 50.0 µM 69.7% | [3]; at 1.2 µM -6% | [3]; at 3.7 µM -5% | [3]; at 11.0 µM -5% | [3]; at 33.0 µM -6% | [3]; at 100.0 µM -8% | [4]; [16] -4% | [4]; [17] 30% | [4]; at 50.0 µM 2% | [5]; at 1.2 µM -5% | [5]; at 3.7 µM -2% | [5]; [16] -2% | [5]; at 11.0 µM -12% | [5]; at 33.0 µM -12% | [5]; [17] 2% | [5]; at 50.0 µM -13.3% | [5]; at 100.0 µM -14% | [6]; at 1.2 µM -4% | [6]; at 3.7 µM 9% | [6]; at 11.0 µM 13% | [6]; at 33.0 µM 24% | [6]; at 100.0 µM 16% | [7]; at 1.2 µM -5% | [7]; at 3.7 µM -1% | [7]; at 11.0 µM 0% | [7]; at 33.0 µM -1% | [7]; at 100.0 µM -1% | [8]; at 1.2 µM 5% | [8]; at 3.7 µM 4% | [8]; at 11.0 µM 44% | [8]; at 33.0 µM 69% | [9]; [16] -8% | [9]; at 50.0 µM 57.5% | [10]; at 1.2 µM -1% | [10]; at 3.7 µM 16% | [10]; at 11.0 µM 49%
active: [13]; [17] 76% | [13]; at 50.0 µM 79.2% | [13]; at 100.0 µM 88% | [2]; [17] 83% | [8]; at 100.0 µM 80% | [9]; [17] 91% | [10]; at 33.0 µM 89% | [10]; at 100.0 µM 92%

N#CSC1CCCCNC1=O (stereo unspecified)
active: [15]; at 100.0 µM 93% | [12]; at 33.0 µM 70% | [12]; at 100.0 µM 85% | [14]; at 50.0 µM 78.3% | [14]; at 100.0 µM 94% | [1]; at 100.0 µM 99% | [3]; at 100.0 µM 96% | [5]; at 50.0 µM 79.7% | [5]; at 100.0 µM 97% | [6]; at 100.0 µM 98% | [7]; at 100.0 µM 98% | [8]; at 33.0 µM 89% | [8]; at 100.0 µM 99% | [9]; at 50.0 µM 95.9% | [10]; at 11.0 µM 82% | [10]; at 33.0 µM 94% | [10]; at 100.0 µM 98%
inactive: [15]; at 1.2 µM -3% | [15]; at 3.7 µM -3% | [15]; at 11.0 µM 9% | [15]; at 33.0 µM 46% | [12]; at 1.2 µM 6% | [12]; at 3.7 µM 18% | [12]; at 11.0 µM 42% | [14]; at 1.2 µM 4% | [14]; at 3.7 µM 3% | [14]; [16] -47% | [14]; at 11.0 µM 25% | [14]; at 33.0 µM 51% | [14]; [17] 3% | [1]; at 1.2 µM 2% | [1]; at 3.7 µM -4% | [1]; at 11.0 µM 10% | [1]; at 33.0 µM 59% | [2]; [16] -59% | [2]; [17] 35% | [2]; at 50.0 µM 50% | [3]; at 1.2 µM -4% | [3]; at 3.7 µM -4% | [3]; at 11.0 µM 21% | [3]; at 33.0 µM 44% | [4]; [16] -58% | [4]; [17] -13% | [4]; at 50.0 µM 52.5% | [5]; at 1.2 µM -4% | [5]; at 3.7 µM 4% | [5]; [16] -66% | [5]; at 11.0 µM 36% | [5]; at 33.0 µM 60% | [5]; [17] 2% | [6]; at 1.2 µM 0% | [6]; at 3.7 µM -1% | [6]; at 11.0 µM 10% | [6]; at 33.0 µM 49% | [7]; at 1.2 µM 7% | [7]; at 3.7 µM -4% | [7]; at 11.0 µM 26% | [7]; at 33.0 µM 56% | [8]; at 1.2 µM 1% | [8]; at 3.7 µM 5% | [8]; at 11.0 µM 57% | [9]; [16] -126% | [9]; [17] 58% | [10]; at 1.2 µM 12% | [10]; at 3.7 µM 33%
